The text below walks through data of ChEMBL document CHEMBL1157539, “Thousands of chemical starting points for antimalarial lead identification” (Nature, 2010).

For orientation: Inhibition means the percentage by which the read-out fell short of the control. A low value points to a weak effect.

Values joined by “and” are separate entries in the source; they are usually repeats but may differ in a detail not shown here. Equal values may be shown once.

This experiment has as its system Plasmodium falciparum. The experiment in a line: GSK_TCMDC: Inhibition of Plasmodium falciparum 3D7 in whole red blood cells, using parasite LDH activity as an index of growth. Test compounds present at 2uM. In kind it is functional.
Regarding `OCCc1ccc(Nc2nccc(-c3nnc4ccccn34)n2)cc1`, the Inhibition is reported as 93%.
For `COc1ccc(-c2nc3c(N)nc(N)nc3nc2C(C)C)cc1`, the Inhibition came to 96%.
The result for `O=C1Nc2cccc3c2C1(CCCCN1CCC(c2cc4ccncc4[nH]2)CC1)CCC3` (centres undefined) reads 99% and 97%; that for `COc1cccc(C(=O)C2CC2CN(C)CCC(O)c2ccc(Cl)c(Cl)c2)c1` (centres undefined), 99%; that for `NS(=O)(=O)c1cccc(Nc2nc(N[C@@H]3CCNC3)nc3cc[nH]c(=O)c23)c1.O=C(O)C(F)(F)F`, 99%.
For `Cc1ccc(O)c(CN2CCCC(COC(c3ccc(F)cc3)c3ccc(F)cc3)C2)c1` (centres undefined) the value was 98%.
The result for `Cc1cccc2nc(-c3cccc(-c4cccc(NC(=O)c5cnn6cccnc56)c4)c3)[nH]c12` reads 100%; that for `CCn1c(Sc2ccc(C#N)c([N+](=O)[O-])c2)nnc1-c1ccc(OC)cc1`, 98%; that for `Cc1ccc(NC(=O)Nc2cccc(Cl)c2)cc1-c1ccc(C(=O)Nc2ccncc2)cc1`, 97%.
`Cc1ccc(Nc2nccc(N(C)c3ccc4c(c3)nc(NC(=O)Cc3ccc(Cl)c(Cl)c3)n4C)n2)cc1S(N)(=O)=O.O=C(O)C(F)(F)F` yielded an Inhibition of 94%.
For `Cn1ccc2c3c(N)nc(N)nc3ccc21` the value was 91%; for `Cc1cccc2nc(-c3cccc(-c4cccc(NC(=O)c5cccnc5)c4)c3)[nH]c12`, 100%; for `COc1ccc(C[C@H](N)C(=O)N[C@H]2[C@@H](O)[C@H](n3cnc4c(N(C)C)ncnc43)O[C@@H]2CO)cc1.Cl`, 100%.
For `O=C(O)c1cc(OCC(O)COc2ccc(O)c(C(=O)O)c2)ccc1O` the value was 99%.
